Test results published in PubChem BioAssay (NCI).
Compounds without any hit were thinned out: in the full panel of roughly 79,000, 15% have a hit. Active and inactive are the calls of the source. No stated cut-off is given here; in the data, active means growth inhibition above about 70%; inactive means the rest.

Legend:
[1] = NCI Yeast Anticancer Drug Screen. Data for the rad50 strain (AID 155);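 further: 0% = growth of vehicle-only cultures of the same strain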; details: S. cerevisiae rad50 strain growth inhibition, hits give high values
How it was run: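 Yeast carrying a defined DNA repair defect were exposed to test compounds, and growth was compared with vehicle-treated controls to give percent inhibition.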

[2] = NCI Yeast Anticancer Drug Screen. Data for the mec2-1 strain (AID 157); details: S. cerevisiae mec2-1 strain, hits give high values
How it was run: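 Cells of the genetically defined mec2-1 yeast strain are incubated with test compound. Inhibition of growth is calculated against vehicle-treated controls.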

[3] = NCI Yeast Anticancer Drug Screen. Data for the sgs1 mgt1 strain (AID 161);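 further: 0% = growth of cultures given vehicle only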; details: S. cerevisiae sgs1 mgt1 strain, hits give high values
How it was run: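 Inhibition of yeast growth, normalised to vehicle-treated controls, is reported for a strain bearing genetic alterations in DNA damage repair.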

[4] = NCI Yeast Anticancer Drug Screen. Data for the cln2 rad14 strain (AID 165);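 further: 0% = growth equal to vehicle treated cultures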; details: S. cerevisiae cln2 rad14 strain, hits give high values
How it was run: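 The screen exposed genetically defined yeast (cln2 rad14) to test compounds and scored growth inhibition relative to vehicle-treated controls.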

[5] = NCI Yeast Anticancer Drug Screen. Data for the bub3 strain (AID 167); details: S. cerevisiae bub3 mutant strain, hits give high values
How it was run: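 Compounds were applied to a genetically altered yeast strain carrying a cell-cycle control defect. Growth inhibition was scored against vehicle-treated controls.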

[6] = NCI Yeast Anticancer Drug Screen. Data for the mlh1 rad18 strain (AID 175); details: S. cerevisiae mlh1 rad18 strain growth inhibition, hits give high values
How it was run: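 Compound-treated yeast growth, normalised to vehicle controls. Strain bears defined DNA repair mutations.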

[7] = at 5.0 µM (retest, dose inferred, filed as 0.5)
[8] = at 50.0 µM (retest, dose inferred, filed as 5.0)

Measured: growth inhibition

O=C(O)c1cc2oc(-c3ccccc3)cc2[nH]1
active: [1]; [8] 71% | [1]; at 50.0 µM 72.5% | [2]; [8] 71% | [2]; at 50.0 µM 88.7% | [3]; [8] 74% | [5]; at 50.0 µM 83.8% | [6]; [8] 80% | [6]; at 50.0 µM 87.3%
inactive: [1]; [7] -11% | [2]; [7] -8% | [3]; [7] 7% | [3]; at 50.0 µM 47.9% | [4]; [7] -32% | [4]; [8] 34% | [4]; at 50.0 µM 69.8% | [5]; [7] -14% | [5]; [8] 51% | [6]; [7] -9%

C=C1CCC[C@@]2(C)CC[C@@H](/C(C)=C\C=C\C(C)(C)O)C[C@H]12
inactive: [1]; [7] 0% | [1]; [8] 29% | [2]; [7] -1% | [2]; [8] 32% | [3]; [7] 2% | [3]; [8] 56% | [4]; [7] -5% | [4]; [8] 0% | [5]; [7] 2% | [5]; [8] 28% | [6]; [7] -2% | [6]; [8] 53%
active: [1]; at 50.0 µM 83.1% | [2]; at 50.0 µM 92.8% | [3]; at 50.0 µM 92.5% | [4]; at 50.0 µM 91.8% | [5]; at 50.0 µM 91.7% | [6]; at 50.0 µM 88.8%

CN(C)C(=S)S(=O)(=O)CCCCS(=O)(=O)C(=S)N(C)C
inactive: [1]; [7] -1% | [1]; [8] 3% | [2]; [7] 3% | [2]; [8] 8% | [2]; at 50.0 µM 32.1% | [3]; [7] 2% | [3]; [8] 11% | [4]; [7] -6% | [4]; [8] -1% | [4]; at 50.0 µM 9% | [5]; [7] -2% | [5]; [8] 0% | [5]; at 50.0 µM 20.9% | [6]; [7] -3% | [6]; [8] 7%
active: [1]; at 50.0 µM 86.3% | [3]; at 50.0 µM 92.3% | [6]; at 50.0 µM 81.8%

CNCC(O)c1cccc(O)c1 (stereo not given)
active: [1]; at 50.0 µM 74.9%
inactive: [1]; [7] 7% | [1]; [8] 11% | [2]; [7] 2% | [2]; [8] -9% | [2]; at 50.0 µM 14.8% | [3]; [7] 2% | [3]; [8] -7% | [3]; at 50.0 µM 45% | [4]; [7] 8% | [4]; [8] -12% | [4]; at 50.0 µM 19% | [5]; [7] 0% | [5]; [8] -18% | [5]; at 50.0 µM 21.2% | [6]; [7] 1% | [6]; [8] -5% | [6]; at 50.0 µM 31%

O=CC(=C\c1ccco1)/C(C=O)=C\c1ccco1
active: [6]; [8] 86% | [6]; at 50.0 µM 71.9%
inactive: [1]; [7] 11% | [1]; [8] 25% | [1]; at 50.0 µM 18.1% | [2]; [7] 7% | [2]; [8] 44% | [2]; at 50.0 µM 5.45% | [3]; [7] 11% | [3]; [8] 63% | [3]; at 50.0 µM 13% | [4]; [7] 2% | [4]; [8] 15% | [4]; at 50.0 µM 33.9% | [5]; [7] -6% | [5]; [8] 33% | [5]; at 50.0 µM -23.6% | [6]; [7] 21%

CC(CN(C)C)C(/C=C/c1ccc(Cl)cc1)=N\NC(=O)c1ccccc1 (stereo not given)
inactive: [1]; [7] 3% | [1]; [8] 15% | [1]; at 50.0 µM 17.6% | [2]; [7] 2% | [2]; [8] 12% | [2]; at 50.0 µM -4.45% | [3]; [7] 1% | [3]; [8] -3% | [3]; at 50.0 µM -15.3% | [4]; [7] 2% | [4]; [8] 6% | [4]; at 50.0 µM -1.65% | [5]; [7] -3% | [5]; [8] -10% | [5]; at 50.0 µM -11.9% | [6]; [7] 3% | [6]; [8] -36% | [6]; at 50.0 µM 27.2%

N#CC1(C#N)C2C=CC(C3CCC=C32)C1(C#N)C#N (stereo not given)
inactive: [1]; [7] 14% | [1]; at 50.0 µM 0.4% | [2]; [7] 17% | [2]; at 50.0 µM 45.3% | [3]; [7] 11% | [3]; at 50.0 µM 60.5% | [4]; [7] 10% | [4]; [8] 60% | [4]; at 50.0 µM -16.2% | [5]; [7] 25% | [6]; [7] 25% | [6]; at 50.0 µM 68.8%
active: [1]; [8] 93% | [2]; [8] 97% | [3]; [8] 96% | [5]; [8] 97% | [5]; at 50.0 µM 95% | [6]; [8] 97%

CSc1ccc(/C=C2\CN(C)C/C(=C\c3ccc(SC)cc3)C2=O)cc1
active: [1]; at 50.0 µM 73.5% | [2]; at 50.0 µM 70% | [3]; at 50.0 µM 91.6% | [6]; at 50.0 µM 82.8%
inactive: [1]; [7] 43% | [1]; [8] 52% | [2]; [7] -7% | [2]; [8] 32% | [3]; [7] 36% | [3]; [8] 61% | [4]; [7] 34% | [4]; [8] 33% | [4]; at 50.0 µM 68.4% | [5]; [7] 25% | [5]; [8] 45% | [5]; at 50.0 µM 44% | [6]; [7] 29% | [6]; [8] 15%

BrC1CCCCCC1
inactive: [1]; [7] 2% | [1]; [8] 10% | [1]; at 50.0 µM 51.9% | [2]; [7] 3% | [2]; [8] 16% | [2]; at 50.0 µM 34.5% | [3]; [7] 1% | [3]; [8] 22% | [3]; at 50.0 µM 57.4% | [4]; [7] 6% | [4]; [8] 14% | [4]; at 50.0 µM 27.4% | [5]; [7] 5% | [5]; [8] 35% | [5]; at 50.0 µM 37% | [6]; [7] 6% | [6]; [8] 24%
active: [6]; at 50.0 µM 81.7%

Cc1ccc2c(c1)nc1n2C(N)=Nc2ccccc2S1
active: [5]; at 50.0 µM 75.2%
inactive: [1]; [7] 14% | [1]; [8] 47% | [1]; at 50.0 µM 65.5% | [2]; [7] -14% | [2]; [8] 28% | [2]; at 50.0 µM 45.3% | [3]; [7] -5% | [3]; [8] 45% | [3]; at 50.0 µM 68.6% | [4]; [7] -10% | [4]; [8] 17% | [4]; at 50.0 µM 37.8% | [5]; [7] -16% | [5]; [8] 47% | [6]; [7] 0% | [6]; [8] 40% | [6]; at 50.0 µM 57.2%
